# From article PMC7862700, “An all-to-all approach to the identification of sequence-specific readers for epigenetic DNA modifications on cytosine”
# Assays:
# Assay in all cases: DAPPL (digital affinity profiling via proximity ligation, sequencing); 10 mM Tris-HCl pH 7.5, 50 mM NaCl, 1 mM DTT, 4% glycerol, room temperature, 30 min; GST-TFs on glutathione beads, 16-mer random dsDNA library, 0.1% formaldehyde crosslink after washing; high values mean tight binding
# FLI1 = molecular target: T1, FLI1 (Homo sapiens, UniProt Q01543 1-452); settings: protein: recombinant; tags: N-terminal GST; dsDNA, one strand shown
# T1 sequence: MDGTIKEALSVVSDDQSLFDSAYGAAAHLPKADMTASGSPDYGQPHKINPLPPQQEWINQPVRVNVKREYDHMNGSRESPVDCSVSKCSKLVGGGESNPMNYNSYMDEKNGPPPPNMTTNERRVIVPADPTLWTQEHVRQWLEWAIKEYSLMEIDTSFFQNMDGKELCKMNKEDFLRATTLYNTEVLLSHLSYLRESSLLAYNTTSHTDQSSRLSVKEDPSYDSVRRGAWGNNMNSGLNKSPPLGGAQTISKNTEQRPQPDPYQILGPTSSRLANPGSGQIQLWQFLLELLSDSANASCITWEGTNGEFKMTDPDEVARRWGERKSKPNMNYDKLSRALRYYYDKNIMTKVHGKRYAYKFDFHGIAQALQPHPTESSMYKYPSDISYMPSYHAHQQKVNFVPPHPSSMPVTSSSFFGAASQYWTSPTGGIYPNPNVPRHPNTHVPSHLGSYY
# How it was run: (§1)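 Sequencing on an Illumina NextSeq500 followed washing, crosslinking with 0.1% formaldehyde, proximity ligation (BsaI/T4 ligase, 1 h, 37 °C) and PCR amplification of pools that had been incubated for 30 min at room temperature with 200 nmole of a random double-stranded 16-mer DNA library in Tris/NaCl/DTT/glycerol buffer. Each pool held DNA-barcoded human transcription factors, expressed in yeast as GST fusions and captured on glutathione beads, plus a tag-only sample. Binding signal is a hexamer's read frequency for a factor divided by its frequency in the tag-only sample.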
# ELK1 = molecular target: T2, ELK1 (Homo sapiens, UniProt P19419 1-428); settings: protein: recombinant; tags: N-terminal GST; dsDNA, one strand shown
# T2 sequence: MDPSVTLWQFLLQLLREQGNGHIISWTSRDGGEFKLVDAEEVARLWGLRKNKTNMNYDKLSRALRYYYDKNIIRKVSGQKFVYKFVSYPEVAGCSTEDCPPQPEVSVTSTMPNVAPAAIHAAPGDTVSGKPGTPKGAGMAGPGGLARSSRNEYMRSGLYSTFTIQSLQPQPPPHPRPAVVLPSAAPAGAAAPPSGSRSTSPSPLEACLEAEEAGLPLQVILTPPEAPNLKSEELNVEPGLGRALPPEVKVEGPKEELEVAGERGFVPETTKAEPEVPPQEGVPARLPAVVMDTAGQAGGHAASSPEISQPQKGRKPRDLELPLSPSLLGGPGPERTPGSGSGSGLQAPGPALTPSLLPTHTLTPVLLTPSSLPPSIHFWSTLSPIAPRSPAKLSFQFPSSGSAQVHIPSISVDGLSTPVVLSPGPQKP
# How it was run: as §1
# GABPA = molecular target: T3, GABPA (Homo sapiens, UniProt Q06546 1-454); settings: protein: recombinant; tags: N-terminal GST; dsDNA, one strand shown
# T3 sequence: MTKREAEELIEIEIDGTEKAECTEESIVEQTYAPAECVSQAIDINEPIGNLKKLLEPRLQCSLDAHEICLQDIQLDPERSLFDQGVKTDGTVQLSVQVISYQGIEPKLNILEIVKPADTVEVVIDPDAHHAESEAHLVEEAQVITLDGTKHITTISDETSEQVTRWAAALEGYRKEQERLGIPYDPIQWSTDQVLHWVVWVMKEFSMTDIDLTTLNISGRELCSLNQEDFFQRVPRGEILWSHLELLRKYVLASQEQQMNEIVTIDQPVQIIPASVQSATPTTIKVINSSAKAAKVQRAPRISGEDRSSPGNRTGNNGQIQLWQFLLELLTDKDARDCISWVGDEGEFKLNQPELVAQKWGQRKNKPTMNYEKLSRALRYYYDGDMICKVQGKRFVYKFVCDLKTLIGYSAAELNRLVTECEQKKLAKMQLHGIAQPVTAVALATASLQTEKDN
# How it was run: as §1
# ERG = molecular target: T4, ERG (Homo sapiens, UniProt P11308 1-479); settings: protein: recombinant; tags: N-terminal GST; dsDNA, one strand shown
# T4 sequence: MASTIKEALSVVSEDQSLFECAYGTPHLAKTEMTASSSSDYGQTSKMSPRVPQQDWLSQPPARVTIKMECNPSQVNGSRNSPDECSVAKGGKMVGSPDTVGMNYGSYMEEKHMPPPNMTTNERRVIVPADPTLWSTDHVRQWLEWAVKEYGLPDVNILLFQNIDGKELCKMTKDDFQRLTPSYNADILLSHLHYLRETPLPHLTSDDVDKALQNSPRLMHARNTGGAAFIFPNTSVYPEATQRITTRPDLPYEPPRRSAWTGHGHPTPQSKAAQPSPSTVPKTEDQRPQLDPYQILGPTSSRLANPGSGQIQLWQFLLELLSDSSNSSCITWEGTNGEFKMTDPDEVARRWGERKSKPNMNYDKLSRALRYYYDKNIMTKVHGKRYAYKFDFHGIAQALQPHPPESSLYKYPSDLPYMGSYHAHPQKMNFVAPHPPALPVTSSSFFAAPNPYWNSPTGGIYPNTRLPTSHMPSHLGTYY
# How it was run: as §1
# ELF1 = ELF1 (Homo sapiens, UniProt P32519 1-619); settings: protein: recombinant; tags: N-terminal GST; dsDNA, one strand shown
# Sequence of ELF1 (P32519 whole entry): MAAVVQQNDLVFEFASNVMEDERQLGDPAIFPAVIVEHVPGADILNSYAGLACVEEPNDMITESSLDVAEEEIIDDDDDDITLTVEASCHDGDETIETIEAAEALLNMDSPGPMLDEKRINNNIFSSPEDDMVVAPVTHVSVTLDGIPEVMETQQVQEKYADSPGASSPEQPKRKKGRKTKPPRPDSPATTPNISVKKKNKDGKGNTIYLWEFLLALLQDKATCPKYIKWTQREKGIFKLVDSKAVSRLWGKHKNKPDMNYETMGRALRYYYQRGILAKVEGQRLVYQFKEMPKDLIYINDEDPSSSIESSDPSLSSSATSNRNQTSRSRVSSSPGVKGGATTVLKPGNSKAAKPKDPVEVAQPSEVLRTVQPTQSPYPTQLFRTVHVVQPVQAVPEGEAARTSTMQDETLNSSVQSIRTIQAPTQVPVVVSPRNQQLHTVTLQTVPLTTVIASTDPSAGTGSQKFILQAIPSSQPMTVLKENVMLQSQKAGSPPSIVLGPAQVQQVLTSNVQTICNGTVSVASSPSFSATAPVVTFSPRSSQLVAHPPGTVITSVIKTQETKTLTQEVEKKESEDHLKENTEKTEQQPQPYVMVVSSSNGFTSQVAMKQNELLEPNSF
# How it was run: as §1
# EHF = molecular target: T5, EHF (Homo sapiens, UniProt Q9NZC4 1-300); settings: protein: recombinant; tags: N-terminal GST; dsDNA, one strand shown
# T5 sequence: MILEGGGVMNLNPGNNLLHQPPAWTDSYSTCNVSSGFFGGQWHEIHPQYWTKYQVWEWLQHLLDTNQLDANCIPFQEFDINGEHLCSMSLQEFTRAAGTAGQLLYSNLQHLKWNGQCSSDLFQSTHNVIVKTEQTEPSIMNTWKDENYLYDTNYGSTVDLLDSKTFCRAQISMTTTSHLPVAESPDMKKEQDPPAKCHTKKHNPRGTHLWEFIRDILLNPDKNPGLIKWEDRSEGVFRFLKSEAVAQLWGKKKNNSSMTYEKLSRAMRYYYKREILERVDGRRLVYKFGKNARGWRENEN
# How it was run: as §1
# SPI1 = SPI1 (Homo sapiens, UniProt P17947 1-270); settings: protein: recombinant; tags: N-terminal GST; dsDNA, one strand shown
# How it was run: as §1
# SPIB = SPIB (Homo sapiens, UniProt Q01892 1-262); settings: protein: recombinant; tags: N-terminal GST; dsDNA, one strand shown
# Sequence of SPIB (Q01892 whole entry): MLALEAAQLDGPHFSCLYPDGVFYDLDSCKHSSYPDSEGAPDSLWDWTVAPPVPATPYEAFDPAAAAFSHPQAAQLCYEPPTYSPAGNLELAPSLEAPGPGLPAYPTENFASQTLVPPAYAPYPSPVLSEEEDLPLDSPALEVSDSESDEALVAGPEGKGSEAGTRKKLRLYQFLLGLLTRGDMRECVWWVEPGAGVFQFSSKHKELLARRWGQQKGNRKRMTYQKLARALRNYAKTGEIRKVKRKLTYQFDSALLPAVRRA
# How it was run: as §1
# ELK3 = molecular target: T6, ELK3 (Homo sapiens, UniProt P41970 1-407); settings: protein: recombinant; tags: N-terminal GST; dsDNA, one strand shown
# T6 sequence: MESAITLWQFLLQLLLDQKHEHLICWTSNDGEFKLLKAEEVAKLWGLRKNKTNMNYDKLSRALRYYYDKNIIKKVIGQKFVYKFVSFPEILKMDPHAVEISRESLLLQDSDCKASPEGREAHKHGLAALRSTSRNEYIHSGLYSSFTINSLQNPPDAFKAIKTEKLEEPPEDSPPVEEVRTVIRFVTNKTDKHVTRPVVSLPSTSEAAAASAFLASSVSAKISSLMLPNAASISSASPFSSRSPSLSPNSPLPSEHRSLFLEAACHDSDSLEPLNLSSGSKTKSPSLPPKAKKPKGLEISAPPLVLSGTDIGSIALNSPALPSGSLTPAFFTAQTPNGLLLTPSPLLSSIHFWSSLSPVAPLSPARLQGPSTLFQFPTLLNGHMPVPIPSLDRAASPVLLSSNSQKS
# How it was run: as §1
# FEV = molecular target: T7, FEV (Homo sapiens, UniProt Q99581 1-238); settings: protein: recombinant; tags: N-terminal GST; dsDNA, one strand shown
# T7 sequence: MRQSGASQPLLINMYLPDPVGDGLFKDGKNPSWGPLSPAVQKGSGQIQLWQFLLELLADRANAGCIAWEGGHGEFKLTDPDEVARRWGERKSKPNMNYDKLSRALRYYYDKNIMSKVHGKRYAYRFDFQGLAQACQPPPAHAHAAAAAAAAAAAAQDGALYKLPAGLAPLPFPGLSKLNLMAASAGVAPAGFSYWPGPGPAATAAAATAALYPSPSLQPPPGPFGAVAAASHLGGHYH
# How it was run: as §1
# ETV5 = ETV5 (Homo sapiens, UniProt P41161 1-510); settings: protein: recombinant; tags: N-terminal GST; dsDNA, one strand shown
# Sequence of ETV5 (P41161 whole entry): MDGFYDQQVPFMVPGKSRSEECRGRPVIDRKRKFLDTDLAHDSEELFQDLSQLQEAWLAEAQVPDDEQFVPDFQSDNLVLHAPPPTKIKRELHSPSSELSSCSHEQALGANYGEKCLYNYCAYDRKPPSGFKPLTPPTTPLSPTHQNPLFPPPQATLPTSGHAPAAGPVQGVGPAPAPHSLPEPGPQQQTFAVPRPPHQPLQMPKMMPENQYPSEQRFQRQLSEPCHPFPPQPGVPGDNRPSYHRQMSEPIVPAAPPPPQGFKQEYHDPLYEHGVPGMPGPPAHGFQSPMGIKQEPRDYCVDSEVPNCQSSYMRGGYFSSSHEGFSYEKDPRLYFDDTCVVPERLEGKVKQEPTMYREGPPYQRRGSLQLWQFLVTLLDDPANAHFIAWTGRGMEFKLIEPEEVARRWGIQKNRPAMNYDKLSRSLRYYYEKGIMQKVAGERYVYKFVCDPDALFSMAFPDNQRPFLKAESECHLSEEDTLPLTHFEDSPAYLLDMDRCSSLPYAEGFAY
# How it was run: as §1
# HSF1 = HSF1 (Homo sapiens, UniProt Q00613 1-529); settings: protein: recombinant; tags: N-terminal GST; chain copies: 3; dsDNA, one strand shown
# Sequence of HSF1 (Q00613 whole entry): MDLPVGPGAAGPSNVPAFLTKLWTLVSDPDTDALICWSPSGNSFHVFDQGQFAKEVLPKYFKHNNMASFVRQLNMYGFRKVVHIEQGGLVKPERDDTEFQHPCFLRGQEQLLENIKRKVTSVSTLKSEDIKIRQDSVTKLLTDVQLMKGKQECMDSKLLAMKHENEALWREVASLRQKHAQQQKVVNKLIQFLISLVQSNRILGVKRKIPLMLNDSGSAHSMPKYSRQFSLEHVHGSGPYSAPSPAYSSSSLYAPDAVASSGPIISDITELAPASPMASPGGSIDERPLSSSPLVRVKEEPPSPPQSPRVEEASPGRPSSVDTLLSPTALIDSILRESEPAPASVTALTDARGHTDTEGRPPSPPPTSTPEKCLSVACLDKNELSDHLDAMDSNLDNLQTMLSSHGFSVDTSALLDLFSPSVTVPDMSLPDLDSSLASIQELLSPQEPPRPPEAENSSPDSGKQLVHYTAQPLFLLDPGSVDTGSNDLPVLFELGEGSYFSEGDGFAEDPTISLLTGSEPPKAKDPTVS
# How it was run: as §1
# SPIC = molecular target: T8, SPIC (Homo sapiens, UniProt Q8N5J4 1-248); settings: protein: recombinant; tags: N-terminal GST; dsDNA, one strand shown
# T8 sequence: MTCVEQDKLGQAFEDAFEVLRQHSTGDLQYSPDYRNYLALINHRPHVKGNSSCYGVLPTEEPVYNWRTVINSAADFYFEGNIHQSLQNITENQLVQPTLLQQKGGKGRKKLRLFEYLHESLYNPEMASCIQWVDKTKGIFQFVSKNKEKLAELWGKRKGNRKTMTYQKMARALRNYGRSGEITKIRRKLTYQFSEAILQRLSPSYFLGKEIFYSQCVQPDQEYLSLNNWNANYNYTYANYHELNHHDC
# How it was run: as §1
# ELF4 = ELF4 (Homo sapiens, UniProt Q99607 1-663); settings: protein: recombinant; tags: N-terminal GST; dsDNA, one strand shown
# Sequence of ELF4 (Q99607 whole entry): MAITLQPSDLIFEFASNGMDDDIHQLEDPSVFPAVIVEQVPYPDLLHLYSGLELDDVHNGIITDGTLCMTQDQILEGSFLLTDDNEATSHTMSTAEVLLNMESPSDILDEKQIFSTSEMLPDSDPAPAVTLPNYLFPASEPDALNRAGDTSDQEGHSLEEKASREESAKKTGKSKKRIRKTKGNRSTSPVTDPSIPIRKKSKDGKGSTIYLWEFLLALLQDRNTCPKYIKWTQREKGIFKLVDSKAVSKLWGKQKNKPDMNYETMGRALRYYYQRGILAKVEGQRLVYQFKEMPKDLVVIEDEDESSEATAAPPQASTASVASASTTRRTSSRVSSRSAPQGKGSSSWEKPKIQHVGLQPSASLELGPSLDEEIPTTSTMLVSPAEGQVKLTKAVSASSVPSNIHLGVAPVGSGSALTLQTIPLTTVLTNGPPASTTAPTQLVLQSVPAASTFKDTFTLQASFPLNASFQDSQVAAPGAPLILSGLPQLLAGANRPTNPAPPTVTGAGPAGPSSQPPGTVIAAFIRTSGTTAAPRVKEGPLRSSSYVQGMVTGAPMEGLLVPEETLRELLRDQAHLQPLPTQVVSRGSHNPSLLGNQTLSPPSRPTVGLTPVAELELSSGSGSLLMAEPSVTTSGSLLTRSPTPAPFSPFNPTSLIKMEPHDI
# How it was run: as §1
# ELK4 = molecular target: T9, ELK4 (Homo sapiens, UniProt P28324-2 1-405); settings: protein: recombinant; tags: N-terminal GST; dsDNA, one strand shown
# T9 sequence: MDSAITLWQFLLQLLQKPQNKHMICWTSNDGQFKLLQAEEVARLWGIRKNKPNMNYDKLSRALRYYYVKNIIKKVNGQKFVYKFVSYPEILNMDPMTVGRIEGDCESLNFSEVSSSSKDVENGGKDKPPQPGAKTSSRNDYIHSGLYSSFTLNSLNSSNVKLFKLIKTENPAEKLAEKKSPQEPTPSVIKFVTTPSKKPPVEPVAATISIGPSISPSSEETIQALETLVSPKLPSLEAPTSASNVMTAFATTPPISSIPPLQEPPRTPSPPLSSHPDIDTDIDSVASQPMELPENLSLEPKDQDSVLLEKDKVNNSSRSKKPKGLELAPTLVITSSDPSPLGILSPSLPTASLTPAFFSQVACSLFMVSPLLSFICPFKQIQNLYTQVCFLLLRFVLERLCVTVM
# How it was run: as §1
# ETV2 = molecular target: T10, ETV2 (Homo sapiens, UniProt O00321 1-342); settings: protein: recombinant; tags: N-terminal GST; dsDNA, one strand shown
# T10 sequence: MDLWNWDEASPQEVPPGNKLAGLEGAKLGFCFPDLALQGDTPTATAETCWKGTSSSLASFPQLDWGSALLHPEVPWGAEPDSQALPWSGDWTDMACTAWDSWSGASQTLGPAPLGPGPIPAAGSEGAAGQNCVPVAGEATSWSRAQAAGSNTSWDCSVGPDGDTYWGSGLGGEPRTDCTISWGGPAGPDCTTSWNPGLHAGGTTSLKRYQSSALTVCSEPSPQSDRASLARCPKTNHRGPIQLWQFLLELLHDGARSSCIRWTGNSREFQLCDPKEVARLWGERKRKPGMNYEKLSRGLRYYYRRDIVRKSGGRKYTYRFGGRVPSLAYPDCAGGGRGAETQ
# How it was run: as §1
# ELF3 = molecular target: T11, ELF3 (Homo sapiens, UniProt P78545 1-371); settings: protein: recombinant; tags: N-terminal GST; dsDNA, one strand shown
# T11 sequence: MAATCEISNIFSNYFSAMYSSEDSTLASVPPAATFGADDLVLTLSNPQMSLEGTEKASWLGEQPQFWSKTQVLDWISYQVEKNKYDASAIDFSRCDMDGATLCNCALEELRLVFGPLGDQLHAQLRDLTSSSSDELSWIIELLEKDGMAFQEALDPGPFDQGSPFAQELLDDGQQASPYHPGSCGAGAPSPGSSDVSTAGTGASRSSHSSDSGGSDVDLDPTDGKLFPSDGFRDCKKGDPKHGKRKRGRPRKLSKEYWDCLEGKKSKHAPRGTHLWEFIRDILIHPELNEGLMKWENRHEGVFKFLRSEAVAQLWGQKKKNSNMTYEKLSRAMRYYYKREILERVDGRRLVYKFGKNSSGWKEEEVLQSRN
# How it was run: as §1
# CRX = CRX (Homo sapiens, UniProt O43186 1-299); settings: protein: recombinant; tags: N-terminal GST; dsDNA, one strand shown
# Sequence of CRX (O43186 whole entry): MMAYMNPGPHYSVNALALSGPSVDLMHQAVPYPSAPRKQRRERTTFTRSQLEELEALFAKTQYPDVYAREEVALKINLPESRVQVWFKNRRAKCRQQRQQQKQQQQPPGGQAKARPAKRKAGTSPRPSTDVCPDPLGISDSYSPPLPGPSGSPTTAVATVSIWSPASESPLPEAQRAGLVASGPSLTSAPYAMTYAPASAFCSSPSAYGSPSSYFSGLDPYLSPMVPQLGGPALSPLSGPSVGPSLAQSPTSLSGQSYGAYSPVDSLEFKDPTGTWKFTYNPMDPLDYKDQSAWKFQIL
# How it was run: as §1
# ETV1 = ETV1 (Homo sapiens, UniProt P50549 1-477); settings: protein: recombinant; tags: N-terminal GST; dsDNA, one strand shown
# Sequence of ETV1 (P50549 whole entry): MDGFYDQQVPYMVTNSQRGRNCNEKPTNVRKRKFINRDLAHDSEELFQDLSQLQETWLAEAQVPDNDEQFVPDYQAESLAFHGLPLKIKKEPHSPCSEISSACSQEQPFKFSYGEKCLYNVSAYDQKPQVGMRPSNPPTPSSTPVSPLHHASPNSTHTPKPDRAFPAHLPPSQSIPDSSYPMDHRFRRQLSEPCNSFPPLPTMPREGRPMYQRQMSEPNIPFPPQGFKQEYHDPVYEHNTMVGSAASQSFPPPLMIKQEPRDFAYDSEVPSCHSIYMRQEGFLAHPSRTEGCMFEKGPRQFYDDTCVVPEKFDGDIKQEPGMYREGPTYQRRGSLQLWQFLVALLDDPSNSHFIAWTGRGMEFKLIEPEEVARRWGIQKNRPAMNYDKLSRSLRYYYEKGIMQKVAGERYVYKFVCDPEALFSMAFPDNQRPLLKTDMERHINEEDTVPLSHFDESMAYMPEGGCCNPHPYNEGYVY
# How it was run: as §1
sequence,measurement,setting,value
CGTACT,binding signal,FLI1,"1.2 fold enrichment (6-mer frequency, TF over GST control)"
same,binding signal,ELK1,"1.17 fold enrichment (6-mer frequency, TF over GST control)"
same,binding signal,GABPA,"1.19 fold enrichment (6-mer frequency, TF over GST control)"
same,binding signal,ERG,"1.16 fold enrichment (6-mer frequency, TF over GST control)"
same,binding signal,ELF1,"1.27 fold enrichment (6-mer frequency, TF over GST control)"
same,binding signal,EHF,"1.18 fold enrichment (6-mer frequency, TF over GST control)"
same,binding signal,SPI1,"1.11 fold enrichment (6-mer frequency, TF over GST control)"
same,binding signal,SPIB,"1.12 fold enrichment (6-mer frequency, TF over GST control)"
same,binding signal,ELK3,"1.26 fold enrichment (6-mer frequency, TF over GST control)"
same,binding signal,FEV,"1.17 fold enrichment (6-mer frequency, TF over GST control)"
same,binding signal,ETV5,"1.22 fold enrichment (6-mer frequency, TF over GST control)"
same,binding signal,HSF1,"1.05 fold enrichment (6-mer frequency, TF over GST control)"
same,binding signal,SPIC,"1.12 fold enrichment (6-mer frequency, TF over GST control)"
same,binding signal,ELF4,"1.25 fold enrichment (6-mer frequency, TF over GST control)"
same,binding signal,ELK4,"1.22 fold enrichment (6-mer frequency, TF over GST control)"
same,binding signal,ETV2,"1.35 fold enrichment (6-mer frequency, TF over GST control)"
same,binding signal,ELF3,"1.15 fold enrichment (6-mer frequency, TF over GST control)"
same,binding signal,CRX,"1.07 fold enrichment (6-mer frequency, TF over GST control)"
same,binding signal,ETV1,"1.34 fold enrichment (6-mer frequency, TF over GST control)"
